Results from PubChem BioAssay (NCATS).
Values without a mark were called inactive. Records with an inconclusive call do not appear. A call without a number means that no potency is given here. Activity calls are given as the source filed them. Unless noted, calls come from the whole dose curve; as a rule, active = well fitted curve in the direction sought with a large enough effect; inconclusive = small, poorly fitted or top-dose-only effect, or another doubt; inactive = no such curve, though single readings can be large; an effect the other way counts as inactive or inconclusive.

Key:
[1] = AP1 Signaling Pathway (AID 357; active = well fitted curve in either direction with a large enough effect, not every such curve was filed as active;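 note: ME-180 reporter cells stimulated with EGF at its EC50 level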); conditions: ME-180 AP-1-bla reporter, EGF-induced, beta-lactamase ratio, 5 h; at 7.69 µM (top of the series) unless noted
Summary of the method: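 Cells are seeded overnight, exposed to compound titrations and an EC50 level of EGF for 5 hours at 37 °C, then loaded with CCF4 dye for 2.5 hours. Beta-lactamase activity under the AP-1 element is read as a blue/green ratio.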

[2] = biological target: Cytochrome P450 1A2 (Homo sapiens) (UniProt P05177); experiment: p450-cyp1a2 (AID 410; calls by dose curve)
Summary of the method: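 Luminescent demethylation readout: Luciferin-ME (100uM, equal to Km) turned over by 20nM CYP1A2 for 60 min at room temperature after NADPH regeneration addition, following 10 min compound preincubation. Normalization used 57 uM furafylline as full inhibition.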

[3] = NFAT Signaling Pathway (AID 444; active = well fitted curve in either direction with a large enough effect, not every such curve was filed as active;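 note: carbachol stimulus at about its EC50 of 1 µM final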); conditions: Jurkat NFAT-bla M1, carbachol, beta-lactamase ratio, 5 h; at 7.69 µM (top of the series) unless noted
Summary of the method: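 Jurkat cells carrying an NFAT-driven β-lactamase reporter and co-transfected muscarinic M1 receptor were treated with compound plus carbachol (1 uM final, an EC50 level) for 5 h at 37 °C. CCF4 loading followed for 1 h at RT; 460/530 nm ratio gave %activity.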

[4] = Stat Signaling Pathway (AID 446; active = well fitted curve in either direction with a large enough effect, not every such curve was filed as active;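 note: ME-180 cervical cancer cells given 40 pM IL-6 alongside compound; SIE-controlled beta-lactamase reporter measured as 460/530 nm FRET emission ratio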); conditions: ME-180 (cervical carcinoma) SIE beta-lactamase reporter, IL-6 stimulated, 5 h; at 7.69 µM (top of the series) unless noted
Summary of the method: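 Normalization used AC90 stimulation (300 pM IL-6) and AC90 inhibition (125 nM pan-JAK inhibitor at 40 pM IL-6). The underlying signal is SIE-driven beta-lactamase in ME-180 cells after 5 h IL-6 exposure with compound.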

[5] = biological target: Glucocorticoid receptor (Homo sapiens) (UniProt P04150); experiment: GR-GFP Redistribution (AID 450;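 active = compounds whose dose series gives a full or clear partial fitted curve of increased nuclear translocation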; note: potency is the fitted concentration of half-maximal effect); conditions: U2OS GR-GFP nuclear translocation, laser cytometry, 2 h
[6] = biological target: Glucocorticoid receptor (Homo sapiens) (UniProt P04150); experiment: GR-EFC Redistribution (AID 451; calls by dose curve; note: potency is the fitted concentration of half-maximal effect); conditions: CHO-K1 GR-EFC translocation, beta-gal luminescence, 2 h
Summary of the method: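 CHO-K1 cells stably expressing nuclear-localized β-gal enzyme acceptor and GR fused C-terminally to the enzyme donor fragment; ligand-driven nuclear translocation restores β-gal by complementation. Compounds titrated up to 46 uM final, 2 h at 37 °C; luminescence read.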

[7] = biological target: Mitogen-activated protein kinase 10 (Mus musculus) (UniProt Q61831); experiment: JNK3 AlphaScreen Assay (AID 530; active = well fitted curve in either direction with a large enough effect, not every such curve was filed as active;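 note: kinase came from lysate of stimulated human HepG2 cells; signal reports phosphorylation of biotinylated GST-cJun 1-79 at Ser73 with 10 µM ATP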)
Summary of the method: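 Phosphorylation of biotinylated GST-cJun(1-79) at Ser73 is measured by AlphaScreen proximity luminescence. Enzyme is JNK3 in HepG2 lysates activated with interleukin-1beta and tumor necrosis factor alpha; ATP is 10 uM final.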

[8] = biological target: 3',5'-cyclic-AMP phosphodiesterase 4B (Homo sapiens) (UniProt Q07343); experiment: qHTS Assay for Inhibitors of PDE-IV (AID 607; active = well fitted activation curve with a large enough effect in the main read-out, with a control signal flat, not every such curve was filed as active)
Summary of the method: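 HEK293 ACTOne cells with CNG channel (1000/well), endogenous PDE4; membrane potential dye, compounds up to 22.9 uM final. Fluorescence Ex 535/Em 590; RO 20-1724 (100 uM final) as reference.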

[9] = biological target: Guanine nucleotide-binding protein G(i) subunit alpha-1 (Homo sapiens) (UniProt P63096); experiment: qHTS Assay for Inhibitors of RGS12 GoLoco Motif Activity (Green Fluorophore) (AID 879);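 note: negative values mean loss of peptide binding seen as reduced polarization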
Summary of the method: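 A drop in FITC polarization marked displacement of the FITC-tagged RGS12 GoLoco peptide (10 nM) from Gαi1 (50 nM). Compounds were incubated 10 min at room temperature in Tris pH 7.5 buffer containing 150 mM NaCl, 0.1 mM GDP and 0.05% NP40; unlabeled peptide titration served as control.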

[10] = biological target: Cytochrome P450 3A4 (Homo sapiens) (UniProt P08684); experiment: qHTS Assay for Activators of Cytochrome P450 3A4 (AID 885); note: nearly all actives have a fitted effect of over 65% in size
Summary of the method: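 Human CYP3A4 dealkylates Luciferin-PPXE to luciferin, which luciferase detection converts to light. Substrate was at its KM (25uM), buffer 200mM KPO4, reaction 60 min at RT.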

[11] = biological target: Cytochrome P450 2D6 (Homo sapiens) (UniProt P10635); experiment: qHTS Assay for Inhibitors and Substrates of Cytochrome P450 2D6 (AID 891);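 note: luciferin methyl ether substrate demethylated by CYP2D6 with NADPH regeneration; nearly all actives have a fitted effect of over 60% in size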
Summary of the method: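 Luminescent read-out of luciferin formed by 5 nM human CYP2D6 demethylating 30 uM Luciferin-ME EGE (Km level) over 60 min at room temperature after NADPH regeneration addition. Data normalized to full inhibition by 1.43 uM quinidine.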

[12] = biological target: Cytochrome P450 2C19 (Homo sapiens) (UniProt P33261); experiment: qHTS Assay for Inhibitors and Substrates of Cytochrome P450 2C19 (AID 899); note: nearly all actives have a fitted effect of over 60% in size
Summary of the method: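 Human CYP2C19 (5nM) with Luciferin-H EGE at 10uM (its KM) in 50mM KPO4 was preincubated with compound for 10 min at 37C. NADPH regeneration started a 60 min 37C reaction. Luciferin was read by luminescence, normalized to 57uM ketoconazole.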

[13] = qHTS Assay for Identification of Small Molecule Agonists for Thrombopoietin (TPO) Signaling Pathway (AID 917)
Summary of the method: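 First, Ba/F3 cells with human TPO receptor were held overnight without IL-3. Next, compounds and TPO (26 pM final) were added. After 24 hrs at 37 C, luciferase detection reagent was added and luminescence measured following 10 min at room temperature.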

[14] = biological target: Muscarinic acetylcholine receptor M1 (Rattus norvegicus) (UniProt P08482); experiment: qHTS Assay for Antagonists of Acetylcholine Muscarinic M1 Receptor: Measurement of IP-One Response (AID 944); note: nearly all actives have a fitted effect of over 75% in size
Summary of the method: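 IP1 accumulation measured via TR-FRET between d2-IP1 and Eu-cryptate anti-IP1 antibody after carbachol (200 nM, EC80) stimulation for 30 min; rat M1-transfected CHO cells received compound 10 min before agonist.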

[15] = biological target: Pyruvate kinase (Leishmania mexicana) (UniProt Q27686); experiment: qHTS Validation Assay for Inhibitors of Leishmania Mexicana Pyruvate Kinase (AID 945)
Summary of the method: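 LmPYK E451W 0.2 nM; 0.5 mM PEP, 0.1 mM ADP, 7 mM MgCl2, 50 mM KCl, imidazole pH 7.2, 0.01% Tween 20, 0.05% BSA; 1 h RT; PKLight luminescence; DMSO-normalized.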

[16] = biological target: Pyruvate kinase PKM (Homo sapiens) (UniProt P14618); experiment: qHTS Assay for Activators of Human Muscle Pyruvate Kinase (AID 954; active = well fitted curve in the direction sought with a large enough effect, not every such curve was filed as active)
Summary of the method: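 Compound pinned into substrate mix (0.5 mM PEP, 0.1 mM ADP), then 0.1 nM PKM2 added; 1 h, RT. Stop/detection luciferase reagent added, luminescence read. Normalized to no-inhibition and no-enzyme or reference-inhibitor controls.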

[17] = biological target: Alpha-galactosidase A (Homo sapiens) (UniProt P06280); experiment: Counterscreen for Glucocerebrosidase Inhibitors: qHTS Assay for Human alpha-Galactosidase at pH 4.5 (AID 992)
Summary of the method: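 Steps: enzyme (2 nM final), then compound across 0.7 nM to 77 uM, then 80 uM fluorogenic galactopyranoside substrate; incubate 20 min at room temperature; quench at pH 10; measure fluorescence at 365/440 nm.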

[18] = biological target: alpha-glucosidase (Oryza sativa, rice) (UniProt Q653V4); experiment: Counterscreen for Glucocerebrosidase Inhibitors: qHTS Assay for Rice alpha-Glucosidase at pH 5.0 (AID 997)
Summary of the method: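 Endpoint fluorogenic assay at pH 5.0: compounds (0.7 nM to 77 uM) titrated against 4 nM rice enzyme and 400 uM 4-MU-alpha-glucoside for 20 min at room temperature; NaOH/glycine stop, read ex 365/em 440 nm, Hill-fitted AC50.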

[19] = biological target: Muscarinic acetylcholine receptor M1 (Rattus norvegicus) (UniProt P08482); experiment: qHTS Assay for Antagonists of Acetylcholine Muscarinic M1 Receptor: Kinetic Measurement of Intracellular Calcium Response (AID 943);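 note: Fluo-4 calcium signal as peak divided by basal fluorescence over 4 min; nearly all actives have a fitted effect of over 75% in size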
Summary of the method: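 Antagonism measured as reduction of carbachol-evoked (EC80, 100 nM final) calcium flux in rat M1-CHO cells after 10 min compound exposure. Fluo-4 signal read kinetically; ratio of maximal to basal fluorescence.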

[20] = qHTS Assay for Identification of Small Molecule Antagonists for NFkB Signaling Pathway (AID 895; active = well fitted inhibition curve with a large enough effect in the signal ratio, with a control signal flat, not every such curve was filed as active; the % refers to the signal ratio; note: potency is the fitted concentration of half-maximal effect)
Summary of the method: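 NFkB-bla ME-180 cervical carcinoma cells with beta-lactamase reporter under NFkB response element; compounds added, then TNF alpha at 10 pM final (EC50), 5 h at 37 C. LiveBLAzer substrate 2 h, room temperature; emission 460/530 nm at 405 nm excitation.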

Sequence of Pyruvate kinase PKM (Homo sapiens) (P14618 whole entry, looked up): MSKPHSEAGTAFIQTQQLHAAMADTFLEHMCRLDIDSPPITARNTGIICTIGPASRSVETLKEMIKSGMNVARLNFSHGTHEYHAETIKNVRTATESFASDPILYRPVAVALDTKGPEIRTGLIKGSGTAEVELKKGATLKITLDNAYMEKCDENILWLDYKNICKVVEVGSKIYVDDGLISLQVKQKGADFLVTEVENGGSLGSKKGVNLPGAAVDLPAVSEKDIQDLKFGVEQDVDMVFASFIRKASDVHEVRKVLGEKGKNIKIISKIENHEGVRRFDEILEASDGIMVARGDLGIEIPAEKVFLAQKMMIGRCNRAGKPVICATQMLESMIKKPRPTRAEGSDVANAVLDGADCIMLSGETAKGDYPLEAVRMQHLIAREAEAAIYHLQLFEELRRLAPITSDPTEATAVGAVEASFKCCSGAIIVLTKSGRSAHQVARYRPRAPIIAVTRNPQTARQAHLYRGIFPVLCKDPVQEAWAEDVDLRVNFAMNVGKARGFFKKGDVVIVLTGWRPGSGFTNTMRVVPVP
Sequence of Cytochrome P450 2C19 (Homo sapiens) (P33261 whole entry, looked up): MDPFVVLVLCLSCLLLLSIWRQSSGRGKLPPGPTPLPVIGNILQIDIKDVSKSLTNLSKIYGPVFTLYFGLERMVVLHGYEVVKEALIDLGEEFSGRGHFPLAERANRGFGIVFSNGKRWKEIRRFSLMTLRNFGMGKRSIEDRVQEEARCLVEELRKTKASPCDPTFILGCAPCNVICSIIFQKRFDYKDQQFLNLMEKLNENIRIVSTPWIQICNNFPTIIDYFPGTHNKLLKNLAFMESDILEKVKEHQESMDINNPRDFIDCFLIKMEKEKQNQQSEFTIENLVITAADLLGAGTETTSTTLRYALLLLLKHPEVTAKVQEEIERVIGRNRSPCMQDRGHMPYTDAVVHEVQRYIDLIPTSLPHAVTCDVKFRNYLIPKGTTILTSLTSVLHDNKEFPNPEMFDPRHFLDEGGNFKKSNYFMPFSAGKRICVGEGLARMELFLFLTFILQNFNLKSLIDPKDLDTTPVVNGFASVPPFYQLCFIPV
Sequence of 3',5'-cyclic-AMP phosphodiesterase 4B (Homo sapiens) (Q07343 whole entry, looked up): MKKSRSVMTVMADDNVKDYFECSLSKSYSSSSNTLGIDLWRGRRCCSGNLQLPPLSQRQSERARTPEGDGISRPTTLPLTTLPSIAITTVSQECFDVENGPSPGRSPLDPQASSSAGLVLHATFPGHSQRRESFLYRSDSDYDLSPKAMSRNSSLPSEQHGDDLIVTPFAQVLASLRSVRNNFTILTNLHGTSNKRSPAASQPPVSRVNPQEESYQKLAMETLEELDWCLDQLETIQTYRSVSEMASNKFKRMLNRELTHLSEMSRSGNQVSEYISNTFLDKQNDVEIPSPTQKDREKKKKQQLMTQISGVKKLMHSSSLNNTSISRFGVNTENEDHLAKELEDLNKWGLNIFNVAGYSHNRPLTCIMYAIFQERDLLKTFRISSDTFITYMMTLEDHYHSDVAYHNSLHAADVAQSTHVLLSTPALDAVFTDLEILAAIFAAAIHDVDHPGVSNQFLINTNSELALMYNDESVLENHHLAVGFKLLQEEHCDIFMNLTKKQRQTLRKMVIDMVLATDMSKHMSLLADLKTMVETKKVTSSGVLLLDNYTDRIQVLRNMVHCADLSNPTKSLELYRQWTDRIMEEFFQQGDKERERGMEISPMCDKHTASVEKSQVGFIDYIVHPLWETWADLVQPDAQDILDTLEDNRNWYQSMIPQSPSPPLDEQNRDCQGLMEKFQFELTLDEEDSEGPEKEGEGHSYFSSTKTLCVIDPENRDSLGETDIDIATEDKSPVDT
Sequence of Cytochrome P450 1A2 (Homo sapiens) (P05177 whole entry, looked up): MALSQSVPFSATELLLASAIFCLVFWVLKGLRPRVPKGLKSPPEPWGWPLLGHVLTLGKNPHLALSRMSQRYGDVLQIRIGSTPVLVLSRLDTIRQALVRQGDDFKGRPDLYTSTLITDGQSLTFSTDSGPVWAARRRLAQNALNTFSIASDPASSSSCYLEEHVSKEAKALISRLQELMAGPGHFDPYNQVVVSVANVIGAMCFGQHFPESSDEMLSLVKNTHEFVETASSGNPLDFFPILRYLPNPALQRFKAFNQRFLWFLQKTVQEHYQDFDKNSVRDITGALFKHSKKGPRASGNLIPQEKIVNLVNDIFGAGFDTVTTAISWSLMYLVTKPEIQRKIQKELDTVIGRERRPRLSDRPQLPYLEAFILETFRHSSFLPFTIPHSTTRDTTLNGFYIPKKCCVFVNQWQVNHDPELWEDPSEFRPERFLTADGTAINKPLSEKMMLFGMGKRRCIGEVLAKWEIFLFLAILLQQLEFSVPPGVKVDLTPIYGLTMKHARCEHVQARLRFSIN
Sequence of Guanine nucleotide-binding protein G(i) subunit alpha-1 (Homo sapiens) (P63096 whole entry, looked up): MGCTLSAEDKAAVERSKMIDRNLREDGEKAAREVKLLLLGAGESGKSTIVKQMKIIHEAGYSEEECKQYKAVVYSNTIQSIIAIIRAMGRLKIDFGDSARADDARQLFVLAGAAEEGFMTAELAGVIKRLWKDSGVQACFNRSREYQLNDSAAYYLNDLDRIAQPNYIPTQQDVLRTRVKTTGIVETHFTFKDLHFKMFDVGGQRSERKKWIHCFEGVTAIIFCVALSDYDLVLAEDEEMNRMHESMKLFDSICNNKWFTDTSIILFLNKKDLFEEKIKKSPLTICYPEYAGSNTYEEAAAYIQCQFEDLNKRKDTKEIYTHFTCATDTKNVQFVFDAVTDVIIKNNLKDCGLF
Sequence of Pyruvate kinase (Leishmania mexicana) (Q27686 2-499 E452W): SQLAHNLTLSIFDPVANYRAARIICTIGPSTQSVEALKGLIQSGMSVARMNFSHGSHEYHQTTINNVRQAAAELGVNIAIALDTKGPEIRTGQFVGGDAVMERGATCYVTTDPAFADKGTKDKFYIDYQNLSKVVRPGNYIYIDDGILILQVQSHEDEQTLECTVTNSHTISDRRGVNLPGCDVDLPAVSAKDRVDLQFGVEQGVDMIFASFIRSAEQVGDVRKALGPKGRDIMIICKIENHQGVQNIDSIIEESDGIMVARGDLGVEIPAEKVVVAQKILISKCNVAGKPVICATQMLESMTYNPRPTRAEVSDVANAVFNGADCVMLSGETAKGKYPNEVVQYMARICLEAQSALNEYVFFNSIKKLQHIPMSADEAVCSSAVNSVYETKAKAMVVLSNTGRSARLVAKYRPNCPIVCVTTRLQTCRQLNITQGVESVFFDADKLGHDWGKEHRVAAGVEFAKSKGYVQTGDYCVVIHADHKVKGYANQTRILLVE
Sequence of Muscarinic acetylcholine receptor M1 (Rattus norvegicus) (P08482 whole entry, looked up): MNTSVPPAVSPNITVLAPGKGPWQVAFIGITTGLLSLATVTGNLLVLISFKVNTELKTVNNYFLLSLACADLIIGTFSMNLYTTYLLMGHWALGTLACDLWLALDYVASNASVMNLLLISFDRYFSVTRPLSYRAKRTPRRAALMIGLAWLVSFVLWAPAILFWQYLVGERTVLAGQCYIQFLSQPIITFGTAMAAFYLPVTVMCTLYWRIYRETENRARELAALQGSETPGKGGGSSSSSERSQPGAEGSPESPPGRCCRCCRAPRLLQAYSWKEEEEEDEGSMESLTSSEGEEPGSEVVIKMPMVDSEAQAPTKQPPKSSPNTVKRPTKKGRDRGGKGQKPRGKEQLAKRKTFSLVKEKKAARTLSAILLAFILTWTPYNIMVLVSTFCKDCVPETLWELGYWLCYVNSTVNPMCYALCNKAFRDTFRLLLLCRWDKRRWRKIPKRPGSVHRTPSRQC
Sequence of Glucocorticoid receptor (Homo sapiens) (P04150 whole entry, looked up, the tested form may be a part): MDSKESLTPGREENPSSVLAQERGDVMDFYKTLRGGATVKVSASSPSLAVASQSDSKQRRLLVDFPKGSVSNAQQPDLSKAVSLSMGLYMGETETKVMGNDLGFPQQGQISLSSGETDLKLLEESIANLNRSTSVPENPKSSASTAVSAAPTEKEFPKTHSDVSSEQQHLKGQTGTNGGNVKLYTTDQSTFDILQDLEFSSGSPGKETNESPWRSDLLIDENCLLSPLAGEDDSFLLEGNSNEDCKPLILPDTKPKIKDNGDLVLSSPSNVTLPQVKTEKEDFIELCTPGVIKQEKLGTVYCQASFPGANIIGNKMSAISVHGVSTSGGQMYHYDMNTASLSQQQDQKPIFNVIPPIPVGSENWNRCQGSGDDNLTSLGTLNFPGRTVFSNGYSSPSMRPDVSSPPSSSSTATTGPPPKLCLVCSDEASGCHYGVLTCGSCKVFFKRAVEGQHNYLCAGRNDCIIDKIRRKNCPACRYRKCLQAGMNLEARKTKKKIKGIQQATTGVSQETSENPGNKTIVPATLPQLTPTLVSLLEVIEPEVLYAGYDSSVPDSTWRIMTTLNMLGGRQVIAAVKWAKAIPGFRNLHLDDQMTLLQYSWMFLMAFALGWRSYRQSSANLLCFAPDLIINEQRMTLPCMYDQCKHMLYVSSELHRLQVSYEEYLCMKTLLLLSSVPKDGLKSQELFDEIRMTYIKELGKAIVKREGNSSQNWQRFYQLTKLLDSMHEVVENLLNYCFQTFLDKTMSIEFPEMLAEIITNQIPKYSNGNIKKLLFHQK
Sequence of Cytochrome P450 3A4 (Homo sapiens) (P08684 whole entry, looked up): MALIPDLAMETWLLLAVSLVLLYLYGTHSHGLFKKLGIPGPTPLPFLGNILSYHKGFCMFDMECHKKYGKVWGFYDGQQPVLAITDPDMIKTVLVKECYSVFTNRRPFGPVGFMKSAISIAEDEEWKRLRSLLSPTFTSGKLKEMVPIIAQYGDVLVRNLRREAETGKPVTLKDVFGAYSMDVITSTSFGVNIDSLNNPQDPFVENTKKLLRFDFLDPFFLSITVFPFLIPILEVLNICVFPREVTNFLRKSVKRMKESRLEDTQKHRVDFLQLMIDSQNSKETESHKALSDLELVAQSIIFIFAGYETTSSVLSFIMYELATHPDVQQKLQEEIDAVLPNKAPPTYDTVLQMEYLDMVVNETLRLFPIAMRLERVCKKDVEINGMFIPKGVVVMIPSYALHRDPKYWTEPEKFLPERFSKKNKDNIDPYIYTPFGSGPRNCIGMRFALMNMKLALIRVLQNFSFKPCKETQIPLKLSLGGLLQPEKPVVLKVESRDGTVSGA

Compound	activity change, negative = inhibition [1]	Potency [2]	activity change, negative = inhibition [3]	activity, negative = inhibition [4]	Potency [5]	Potency [6]	Potency [7]	Potency [8]	outcome [9]	Potency [10]	Potency [11]	Potency [12]	outcome [13]	Potency [14]	outcome [15]	outcome [16]	outcome [17]	Potency [18]	Potency [19]	Potency [20]
CC1=C(C(=O)O)N2C(=O)[C@@H](NC(=O)[C@@H](N)C3=CCC=CC3)[C@@H]2SC1	0.806% [at 38 µM]	inactive	1.78% [at 38 µM]	-5.32% [at 38 µM]	> 46 µM	> 46 µM	inactive	inactive	inactive	inactive	inactive	inactive	inactive	inactive	inactive	inactive	inactive	inactive		
Oc1ccc([C@@H]2CNCc3sccc32)cc1O	-15.6% [at 38 µM]	inactive	8.54% [at 38 µM]	5.59% [at 38 µM]	> 46 µM	> 46 µM	inactive	inactive	inactive	inactive				inactive	inactive	inactive	inactive	inactive		
C[C@H](O)[C@H](O)[C@@H]1CNc2nc(N)[nH]c(=O)c2N1	7.68% [at 38 µM]	inactive	7.39% [at 38 µM]	18.8% [at 38 µM]	> 46 µM	> 46 µM	inactive	inactive	inactive				inactive	inactive	inactive	inactive	inactive	inactive	inactive	
CN[C@]1(C)[C@@H]2CC[C@@H](C2)C1(C)C	-7.63% [at 38 µM]	inactive	-5.79% [at 38 µM]	-12.2% [at 38 µM]	> 46 µM	> 46 µM	inactive	inactive	inactive	inactive		inactive		inactive	inactive	inactive	inactive	inactive	inactive	
Nc1ncnc2c1ncn2[C@@H]1CCCO1	2.44% [at 38 µM]	inactive	-4.45% [at 38 µM]	-7.91% [at 38 µM]	> 46 µM	> 46 µM	inactive	inactive	inactive				inactive	inactive	inactive	inactive	inactive	inactive		
NC(=S)NCCC[C@@H](N)C(=O)O	4.46% [at 38 µM]	inactive	4.17% [at 38 µM]	-8.44% [at 38 µM]	> 46 µM	> 46 µM	inactive	inactive	inactive	inactive			inactive	inactive	inactive	inactive	inactive	inactive		inactive
NC(=O)c1ncn([C@@H]2O[C@@H](CO)[C@@H](O)[C@H]2O)c1O	15.7% [at 38 µM]	inactive	2.24% [at 38 µM]	3.38% [at 38 µM]	> 46 µM	> 46 µM	inactive	inactive	inactive				inactive		inactive	inactive	inactive	inactive	inactive	
O=C(O)CCC(=O)N1CCC[C@H]1C(=O)O	14% [at 38 µM]	inactive	7.11% [at 38 µM]	-28.5% [at 38 µM]	> 46 µM	> 46 µM	inactive	inactive	inactive			inactive	inactive	inactive	inactive	inactive	inactive	inactive		
C[C@@H](Cc1ccccc1)Nc1ncnc2c1ncn2[C@@H]1O[C@@H](CO)[C@H](O)[C@@H]1O	-12.1% [at 38 µM]	inactive	-0.283% [at 38 µM]	-0.703% [at 38 µM]	> 46 µM	> 46 µM	inactive	inactive	inactive	inactive			inactive	inactive	inactive	inactive	inactive	inactive		3.98 µM (active)
O=C1OC(=O)[C@@H]2[C@@H]1[C@@H]1CC[C@H]2O1	4.01% [at 38 µM]	inactive	5.96% [at 38 µM]	-11.3% [at 38 µM]	> 46 µM	> 46 µM	inactive	inactive	inactive		inactive	inactive		inactive	inactive	inactive	inactive	inactive	inactive	
